High-throughput results: PubChem BioAssay, National Center for Advancing Translational Sciences (NCATS)
RORg inh – ROR gamma (mouse) transcription inhibition; Drosophila S2 Gal4-RORgamma UAS-luciferase reporter, 20 h; Potency, µM (top dose mostly 53.6 µM), without a hit: at the top dose activity change, negative = inhibition, most hits filed as inhibitors; actives 5.4% (n = 310,000); AID 2551; further: on the % scale 0 is the no-effect control and ±100 the full control effect; nearly all actives have a fitted effect of over 60% in size
Target sequence (P51450 whole entry, looked up, the tested form may be a part): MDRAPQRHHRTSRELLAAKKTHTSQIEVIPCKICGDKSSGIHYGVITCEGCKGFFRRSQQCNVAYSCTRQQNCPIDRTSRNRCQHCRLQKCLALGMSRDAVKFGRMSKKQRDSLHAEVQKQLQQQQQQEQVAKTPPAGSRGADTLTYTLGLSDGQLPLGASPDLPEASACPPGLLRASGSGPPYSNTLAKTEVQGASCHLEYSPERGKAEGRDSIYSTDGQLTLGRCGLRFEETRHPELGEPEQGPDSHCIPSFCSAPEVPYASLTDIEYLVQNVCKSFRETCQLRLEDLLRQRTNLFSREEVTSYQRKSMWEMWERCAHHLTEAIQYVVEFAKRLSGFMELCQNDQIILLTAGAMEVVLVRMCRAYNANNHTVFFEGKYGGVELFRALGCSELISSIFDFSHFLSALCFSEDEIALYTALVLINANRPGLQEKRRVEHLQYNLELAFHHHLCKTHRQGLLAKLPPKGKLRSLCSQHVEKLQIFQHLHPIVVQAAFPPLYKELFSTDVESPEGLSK
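Stably transfected Drosophila Schneider cells are the test system, with ROR gamma fused to Gal4 and luciferase under UAS control; luminescence is read after 20 hr of 700 uM copper sulfate induction at ambient temperature.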
VP16 counter – inhibits Gal4-VP16 luciferase reporter, ROR gamma counter-screen. actives 3.5% (n = 310,000). AID 2546. Potency, µM (series often up to 53.6 µM), for inactives: at the highest dose activity, negative = inhibition, most hits filed as inhibitors. Drosophila S2 Gal4-VP16 UAS-luciferase, luminescence, 20 h;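 further: Gal4-VP16 expression switched on by copper sulfate through the metallothionein promoter; on the % scale 0 is the no-effect control and ±100 the full control effect; nearly all actives have a fitted effect of over 50% in size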
ClpP mod – qHTS Assay for Activators of ClpP | AID 651965, 2013 | Potency, µM (top dose mostly 57.5 µM), inactives show top-dose activity change, negative = active | actives 1.9% (n = 340,000) | purified B. subtilis ClpP, FRET peptide cleavage, 20 min | ATP-dependent Clp protease proteolytic subunit (Bacillus subtilis (strain 168)), P80244; active means well fitted falling curve with a large enough effect; inconclusive means small, poorly fitted or top-dose-only effect; inactive means no such curve, though single readings can be large or run the other way; further: the source files actives as falling curves though it sought activators and does not explain the sign; nearly all actives have a fitted effect of over 65% in size
Target sequence (P80244 whole entry, looked up): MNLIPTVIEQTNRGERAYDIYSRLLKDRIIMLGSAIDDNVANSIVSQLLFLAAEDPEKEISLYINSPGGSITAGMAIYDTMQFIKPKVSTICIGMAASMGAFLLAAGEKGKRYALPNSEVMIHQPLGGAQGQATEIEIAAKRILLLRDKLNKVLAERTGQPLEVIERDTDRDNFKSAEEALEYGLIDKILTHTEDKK
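Purified B. subtilis ClpP, 10 microg/mL final in Tris/HCl pH8 with KCl, BSA, glycerol and Tween-20, cleaved an Abz/nitrotyrosine-quenched decapeptide. Fluorescence (ex 320, em 430) was read at 0 and 20 min at room temperature. Delta was normalized to 5.8 microM ADEP and DMSO/no-enzyme controls.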
Epigenetic reg – derepresses silenced GFP reporter in murine cells. murine LDR cells, GFP reporter derepression, 30 h. Potency, µM (doses to about 53.9 µM), without a hit: at the highest dose GFP activation, most hits filed as activators. actives 0.2% (n = 280,000). AID 1865; further: % of control where 0% means no effect; nearly all actives have a fitted effect of over 60% in size
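Readout is the number of GFP-expressing murine LDR cells, counted by cytometry following washing. Cells were treated with compound for 30 h at 37 C; the stably integrated CMV-GFP locus is normally silent.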
Sfp inh – blocks B. subtilis Sfp PPTase activity. AID 1490. Biochemical Sfp PPTase activity, qHTS. Potency, µM, inactives show largest response in the series, negative = inhibition, usual class: inhibitors. Q9F4F7. actives 3.5% (n = 310,000);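 further: the enzyme is Sfp with the accession as filed and its product quenches rhodamine fluorescence; 0% = enzyme reaction without inhibitor and -100% = no enzyme wells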
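With Hepes-Na pH 7.6 buffer containing 10 mM MgCl2, Sfp (15 nM) modified BHQ-2-YbbR (12.5 uM) using rhodamine-CoA (5 uM). Two reads 30 minutes apart at 525/598 nm yielded each well's rate.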
PINK1 expr mod – PINK1 expression modulation; PINK1 immunofluorescence, high-content cytometry, 24 h; Potency, µM (highest dose often 76.6 µM), inactives show at the top dose activation (PINK1 increase), actives largely listed as activators; actives 0.2% (n = 410,000); AID 624263; active means well fitted activation curve with a large enough effect; inconclusive means small, poorly fitted or top-dose-only effect; cell line not stated here; further: % of control where 0% means no effect; nearly all actives have a fitted effect of over 65% in size
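Stable cell line treated 24 h with compounds at 5 concentrations (CCCP controls), then fixed and immunostained for PINK1 plus nuclear and cell stains; PINK1 immunofluorescence quantified by laser-scanning microplate cytometry.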
Numbers without * were called inactive; ? = inconclusive; · = not tested or not shown; [ ] = another dose, or the depositor's remark. In the library only some 8.1% were active in any assay of this set; here they are far more common. Unless noted, the call rests on the fitted dose curve; in most records, active means well fitted curve in the direction sought with a large enough effect; inconclusive means small, poorly fitted or top-dose-only effect, or another doubt; inactive means no such curve, though single readings can be large; an effect the other way counts as inactive or inconclusive. Potency means the concentration at half of the fitted maximal effect.

SMILES	RORg inh	VP16 counter	ClpP mod	Epigenetic reg	Sfp inh	PINK1 expr mod
O=C(NCCN1CCOCC1)c1ccncc1	-13%	2%	2%	0%	12%	-2%
Cc1ccc(Nc2nc(NCc3ccco3)c3ccccc3n2)cc1	?	-13%[10 µM]	·	-1%	10µM*	-2%
COc1cccc2cc(-c3n[nH]c(=S)n3C)oc12	3.5µM*	-19%[10 µM]	0%	0%	4%	1%
Cc1cc(/C=N/n2cnnc2)c(C)n1-c1ccc2c(c1)OCO2	37%	1%	-1%	-1%	-5%	-7%[38.3 µM]
COC(=O)c1ccc(/C=C(\C#N)C(=O)NC(C)c2ccccc2)cc1 (stereo unspecified)	0.5µM*	4.5µM*	-4%	0%	32µM*	-1%
Cc1ccc2[nH]c3nc(NN)nnc3c2c1	?	-2%	28µM*	·	9%	6%
O=C(CN1C(=O)C2CCCCN2c2ccc(C(=O)N3CCCC3)cc21)NCc1ccccc1F (stereo unspecified)	·	·	-3%	-2%	·	-1%
COc1cc(O)c(C(CC(=O)N2CCCCC2)c2ccc(N(C)C)cc2)c(OC)c1 (stereo unspecified)	1µM*	6%	1%	-2%	-10%	-1%
CCCCCCC1CCC(C(=O)NC(C(=O)O)C(C)C)CC1 (stereo unspecified)	·	·	-2%	0%	·	0%
CCc1ccc(CN(C)Cc2nc(Cc3ccc(OC)c(OC)c3)no2)nc1	10µM*	-5%	·	2%	-17%	?
COc1cccc(NC(=O)c2cc(CN3CCOCC3)on2)c1	·	·	0%	3%	·	0%
CN1/C(=C\C(=O)CSc2nnc(N)s2)C(C)(C)c2ccccc21	?	-24%	·	0%	7%	0%
COc1ccc(C)cc1S(=O)(=O)N1CCN(C(=O)c2ncoc2-c2ccccc2C)CC1	15%	-4%	·	·	5%	1%
Cc1ccc(S(=O)(=O)N(C)C)cc1NC(=S)NC1CCCC(C)C1C (stereo unspecified)	4µM*	5µM*	1%	-2%	3%	5%
COc1ccc(NC(=S)Nc2ccc(Oc3ccccc3)cc2)cc1	11%	-6%	-3%	-3%	-2%	4%
COc1cccc(Cc2nc3ccccc3nc2SCC(=O)Nc2cccc(C)c2)c1	·	·	-2%	?	·	9%
Cc1cc2oc(=O)cc(CN3CCN(C/C=C/c4ccccc4)CC3)c2cc1O	?	35µM*	·	2%	-28%	·
Nc1c(C(=O)O)sc2nc(-c3ccc(F)cc3)cc(-c3ccccc3)c12	-27%	8%	-4%	?	50µM*	2%
O=C(c1ccccc1)N1CCCCC(Sc2nnnn2-c2ccccc2)C1=O (stereo unspecified)	?	-7%	-2%	-1%	0%	-5%[38.3 µM]
Cc1ncc2c(c1CNC(=O)c1ccc3c(c1)OCO3)CCN(C(=O)C1Cc3ccccc3O1)C2 (stereo unspecified)	·	·	·	·	·	-1%
C=CCn1c(C)cc(C2=NNC(=NC(C)(C)C)SC2)c1C	11µM*	10µM*	-15%	-3%	56µM*	?
O=C(Nc1ccc(Cl)cn1)c1cnn2c1NC(=C1CC1)C=C2C(F)F	·	·	70%	·	·	1%
O=[N+]([O-])c1c(NCCCO)cc(SCc2ccco2)c2nonc12	?	?	2%	?	22µM*	-1%
Cn1c2ccc(F)cc2c2ncn(CCCN(CCO)CCO)c(=O)c21	31%	2%	28µM*	-1%	-18%	5%[38.3 µM]
COC(=O)c1c(C)[nH]c(O)c1C=Nc1ccc(C#N)cc1	1%	5%	0%	-5%	45µM*	0%
SMILES	RORg inh	VP16 counter	ClpP mod	Epigenetic reg	Sfp inh	PINK1 expr mod
Cc1ccc(-c2onc3ccc(Cl)cc23)cc1	11%	30%	-2%	-1%	3%	18%
Cc1cnc(SCC2CCCO2)nc1C1CCCN(Cc2nc(-c3ccccc3)cs2)C1 (stereo unspecified)	·	·	·	·	·	-1%
CC1CCN(S(=O)(=O)c2ccc3[nH]cc(C(=O)NCCN4CCOCC4)c(=O)c3c2)CC1	2%	-1%	25µM*	0%	-6%	1%
COc1ccccc1CN1CC(C(=O)NCCc2ccc(C)o2)CCC1=O (stereo unspecified)	16%	16%	0%	·	?	-1%
CCN1CCCC1CNC(=O)c1cnn(-c2nccc(-c3cccs3)n2)c1C1CC1 (stereo unspecified)	·	·	·	·	·	2%
CC1=NN(C(=O)c2c(Br)cnn2C)C(O)(C(F)(F)F)C1 (stereo unspecified)	5.6µM*	7.9µM*	1%	-1%	5%	-1%
COc1cccc(/C=N/NC(=O)C(=O)NCc2cccnc2)c1OC	8%	1%	·	-5%	4%	1%
CN(Cc1ccccc1)c1ccc(-c2nc(-c3ccccn3)no2)cc1[N+](=O)[O-]	·	·	2%	-4%	·	-1%
Cc1cccc(CN2CCC(C(=O)Nc3cccc(-c4cccc(F)c4)c3)CC2)n1	7.1µM*	?	-1%	·	-2%	-1%
CCn1cc(S(=O)(=O)c2cccc(C)c2)c(=O)c2cc(F)c(N3CCN(c4ccccc4)CC3)cc21	·	·	5%	-1%	·	?
O=c1c2ccccc2cnn1-c1nc2ccccc2[nH]1	0.45µM*	1.1µM*	?	1%	20%	-3%
CC(C)C(NC(=O)c1ccoc1)c1nnc2n1CCN(C(=O)/C=C/c1ccc(F)cc1)CC2 (stereo unspecified)	·	·	·	·	·	-1%
CCN(CC)c1ccc(/C=N/NC(=O)c2cc(C)nc3ccccc23)cc1	11µM*	?	-1%	-1%	2%	8%
O=C(CCCN1C(=O)/C(=C/c2ccc(F)cc2)SC1=S)NC1CCS(=O)(=O)C1 (stereo unspecified)	4µM*	18µM*	1%	·	0%	3%
Cc1cc(=O)oc2cc(OCC3CC(c4ccc(Br)cc4)=NO3)ccc12 (stereo unspecified)	35%	?	28µM*	-1%	8%	12%[38.3 µM]
CC(=O)Nc1ccc(-c2csc(Nc3cccc(C)n3)n2)cc1	?	7%	·	-1%	-12%	9%
COc1ccc(S(=O)(=O)N(C)CC(=O)O)cc1C	·	·	·	0%	·	·
COc1cc(-c2n[nH]c(=S)n2-c2ccccc2C(F)(F)F)cc(OC)c1OC	?	-8%	-2%	0%	-18%	1%
CN(C)c1ccc(/C=N/n2ncc3ccccc32)cc1	0.71µM*	7.1µM*	?	4%	-20%	·
CC(C)CNC(=S)N1CCC(Cc2ccccc2)CC1	10µM*	?	0%	·	12%	1%
COc1cccc2c1Oc1ncccc1N(c1ccc(C(=O)NCc3ccccc3Cl)s1)C2	·	·	14µM*	-5%	·	-2%
O=C1[C@@H]2[C@@H](CN3CN(c4ccccc4)N=C(c4ccccc4)[C@@]23c2ccccc2)C(=O)N1c1ccccc1	·	·	3.5µM*	·	·	1%
O=C(CSc1nnnn1C1CC2CCC1C2)Nc1ccnc2ccccc12 (stereo unspecified)	?	0.0022µM*	-3%	0%	-21%	1%
